# About 83,000 compounds went through this panel and 20% of them were active in at least one assay; those are over-represented in the sample as a whole.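 Assay: single dose, 48 h. Readout: percent growth (0 = no net growth; negative = cell death). Active: <10.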 Values without a mark were called inactive. The source made the active and inactive calls.
# Legend:
# Experiment in all cases: NCI-60 one-dose screen, 48 h (100 = growth as untreated, 0 = no growth, -100 = all killed)
# Details in all cases: 10 µM unless noted
# DU-145 prostate = system: DU-145 prostate
# K-562 leukemia = system: K-562 leukemia
# MALME-3M melanoma = system: MALME-3M melanoma
# MDA-MB-231 breast = system: MDA-MB-231 breast
# RXF 393 renal = system: RXF 393 renal
# SF-268 CNS = system: SF-268 CNS
# SF-295 CNS = system: SF-295 CNS
# SF-539 CNS = system: SF-539 CNS
# UACC-257 melanoma = system: UACC-257 melanoma
# M14 melanoma = system: M14 melanoma
# HCT-15 colon = system: HCT-15 colon
# HT29 colon = system: HT29 colon
# SNB-75 CNS = system: SNB-75 CNS
# SNB-19 CNS = system: SNB-19 CNS
# U251 CNS = system: U251 CNS
# PC-3 prostate = system: PC-3 prostate
# SK-MEL-5 melanoma = system: SK-MEL-5 melanoma
# UACC-62 melanoma = system: UACC-62 melanoma
# LOX IMVI melanoma = system: LOX IMVI melanoma
# SK-MEL-28 melanoma = system: SK-MEL-28 melanoma
Structure (SMILES),growth (DU-145 prostate),growth (K-562 leukemia),growth (MALME-3M melanoma),growth (MDA-MB-231 breast),growth (RXF 393 renal),growth (SF-268 CNS),growth (SF-295 CNS),growth (SF-539 CNS),growth (UACC-257 melanoma),growth (M14 melanoma),growth (HCT-15 colon),growth (HT29 colon),growth (SNB-75 CNS),growth (SNB-19 CNS),growth (U251 CNS),growth (PC-3 prostate),growth (SK-MEL-5 melanoma),growth (UACC-62 melanoma),growth (LOX IMVI melanoma),growth (SK-MEL-28 melanoma)
C=CCSc1nnc(NC(=O)CCl)s1,87.4%,87.7%,73.8%,89.6%,97.5%,91.9%,101%,101%,79.1%,83.2%,89.7%,110%,103%,89.8%,92%,103%,88%,88.8%,7.79% (active),99%
Cc1c[n+](Cc2ccc3ccccc3c2)cn1Cc1ccc2ccccc2c1,37.1%,8.82% (active),0.847% (active),-8.23% (active),2.91% (active),24.3%,45.5%,33.1%,-26.1% (active),-15.5% (active),95.1%,-35.5% (active),-0.361% (active),17.7%,8.55% (active),10.3%,-71.2% (active),-30.5% (active),19.5%,4.48% (active)
Clc1cccc(Nc2ncnc3ccc(-c4cnc5[nH]ccc5c4)cc23)c1,54%,62.1%,82.9%,75%,73.7%,66.2%,86.8%,84%,75%,88.7%,69.4%,54.1%,84.7%,82.3%,72.9%,70.5%,75.4%,90.2%,86.2%,96%
CCOC(=O)C/C(=N\Nc1cc(=O)[nH]c2ccc(Br)cc12)C(=O)OCC,104%,24.2%,90.5%,102%,104%,100%,102%,99.8%,111%,96.8%,99.3%,107%,88.2%,99.5%,108%,87.4%,95.1%,90.6%,94.4%,107%
Cc1ccc2c(n1)C(=O)C(Br)=C(CC(C)C)C2=O,109%,33.8%,99.7%,91.4%,102%,96.2%,102%,97.7%,85.1%,102%,104%,108%,97.3%,101%,97.8%,97.5%,98.1%,93.9%,98.1%,105%
COc1cc(OC)c(NC(=O)c2cc3ccccc3cc2O)cc1Cl,46.4%,23.4%,19.5%,70.4%,120%,51.2%,53.3%,52.9%,59.8%,42.1%,48.5%,101%,86.9%,51%,17.7%,-0.247% (active),51.4%,3.04% (active),24.2%,53.6%
COc1ccc(Nc2ncc(Br)c(NCCCNC(=O)C3CCCC3)n2)cc1,48.9%,31.2%,58.5%,-27.7% (active),-20.9% (active),21.6%,39.4%,2.9% (active),96.5%,61.5%,37.1%,47.5%,51.1%,35.2%,27.2%,44%,67.5%,46.2%,11%,57.2%
Nc1nc(-c2ccc(Cl)cc2)nc2c1sc(=S)n2-c1ccccc1,56.1%,41.1%,-15.9% (active),34.7%,-2.61% (active),40.7%,16.4%,-20.7% (active),59.9%,68.1%,60.1%,47.9%,-30.5% (active),37.9%,17.7%,62.1%,36.8%,46.9%,29.4%,55.7%
COc1ccccc1CNc1c2ccccc2nc2ccccc12,50.5%,10.1%,45.9%,57.6%,30.6%,65.1%,37.4%,21.2%,64.1%,40.8%,26%,17.7%,63.5%,35.8%,38.6%,43.2%,59.2%,60.5%,18.9%,80%
C=CCc1c(O)c(C(=O)/C=C/c2ccccc2)c(OC)c2ccoc12,63.2%,46.8%,79.4%,47.6%,7.33% (active),43%,34.5%,24.8%,40.6%,59.3%,39.6%,27.9%,72.9%,46.6%,26.8%,33.9%,33.3%,41.3%,35.2%,64.6%
COc1ccc(Nc2nc(-c3cc(O)c(C)c(C)c3O)cs2)cc1,87.3%,23.9%,95.2%,88.5%,78.7%,64.7%,84.1%,81.6%,98.1%,76.2%,50.4%,105%,78.8%,102%,70.2%,43.9%,82.3%,68.9%,61.5%,99.5%
COc1ccccc1N1CCCCC1,110%,93.5%,94.6%,99.9%,133%,108%,98.9%,94.3%,108%,101%,102%,101%,99.4%,95.2%,108%,98.8%,108%,96.3%,100%,102%
COc1ccc(NC2=C(I)C(=O)c3ncccc3C2=O)cc1,-84.2% (active),2.18% (active),-98.2% (active),-11.8% (active),33%,14.7%,8.7% (active),-30% (active),15.9%,-65.7% (active),-40.2% (active),11.5%,-93.1% (active),19.3%,-47.7% (active),12.3%,-94.6% (active),-71.2% (active),-58.6% (active),20.5%
CCN(CC)CC(O)COc1c(Br)c(Br)c(Br)c2c1OC(C)(C)C2 (stereo not given),117%,23.9%,-30.1% (active),44.7%,99.4%,83%,1.69% (active),108%,140%,41.3%,97.3%,18.9%,91.3%,73.4%,85.6%,78.1%,-78.9% (active),-43.7% (active),52.9%,64%
c1ccc(-c2oc(-c3ccccc3)c(CN3CCCCC3)c2CN2CCCCC2)cc1,57.7%,7.49% (active),-12.5% (active),29.6%,2.14% (active),57.9%,37.3%,46.7%,15.8%,1.67% (active),19.4%,10.9%,55.6%,44.5%,25.2%,19.6%,-87% (active),37.6%,22.3%,10.1%
